According to PubChem BioAssay AID651650 (Sanford-Burnham Center for Chemical Genomics, 2012):

What follows are compounds tested against Neuropilin-1 (Homo sapiens) (UniProt O14786) (assay: blockers of CendR peptide binding to NRP-1 – biochemical, FP and AlphaScreen panel, dose response (AID 651650)). Settings: NRP-1 b1b2 / RPARPAR peptide binding, FP or AlphaScreen; run 1, at 100 µM (top of the series).
Neuropilin-1 (Homo sapiens), sequence (O14786 whole entry, looked up): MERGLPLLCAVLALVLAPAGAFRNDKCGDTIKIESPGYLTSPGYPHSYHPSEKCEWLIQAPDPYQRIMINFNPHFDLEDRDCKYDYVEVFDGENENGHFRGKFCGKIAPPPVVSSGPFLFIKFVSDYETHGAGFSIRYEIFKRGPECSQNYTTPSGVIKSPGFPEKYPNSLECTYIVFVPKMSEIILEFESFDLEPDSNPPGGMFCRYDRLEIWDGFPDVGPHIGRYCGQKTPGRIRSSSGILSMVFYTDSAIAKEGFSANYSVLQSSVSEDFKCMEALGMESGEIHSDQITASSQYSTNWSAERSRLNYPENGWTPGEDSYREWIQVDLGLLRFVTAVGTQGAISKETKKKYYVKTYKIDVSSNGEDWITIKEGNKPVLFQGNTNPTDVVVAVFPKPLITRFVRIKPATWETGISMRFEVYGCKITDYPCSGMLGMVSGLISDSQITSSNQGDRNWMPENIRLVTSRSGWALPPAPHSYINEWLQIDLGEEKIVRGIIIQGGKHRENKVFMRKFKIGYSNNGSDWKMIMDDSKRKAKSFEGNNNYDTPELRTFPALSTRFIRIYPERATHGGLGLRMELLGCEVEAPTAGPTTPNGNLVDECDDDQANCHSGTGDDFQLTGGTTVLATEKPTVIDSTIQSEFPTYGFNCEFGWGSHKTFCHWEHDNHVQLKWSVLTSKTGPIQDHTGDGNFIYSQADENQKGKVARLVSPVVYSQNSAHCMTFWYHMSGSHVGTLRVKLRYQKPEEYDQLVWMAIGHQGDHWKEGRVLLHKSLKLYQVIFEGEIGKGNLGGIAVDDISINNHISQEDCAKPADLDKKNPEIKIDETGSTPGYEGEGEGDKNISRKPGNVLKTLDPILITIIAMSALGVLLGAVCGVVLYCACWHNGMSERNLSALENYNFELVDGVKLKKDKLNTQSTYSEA
For `COc1cc(C(=O)OCCCOC(=O)c2cc(OC)c(OC)c(OC)c2)cc(OC)c1OC`, the inhibition was 13.4%. `COC(=O)n1c(=O)oc2ccccc21` showed an inhibition of 50%. For `CNC(=O)Nc1ccccc1C(=O)NCc1ccccc1`, the inhibition was 25.7%. For `CC(C)C[C@@H](COc1ccccc1)N1CCN(CCc2ccccc2)CCC1=O`, the inhibition was 46.6%. `CCc1ccc(C2CC(=O)N(c3cccc(F)c3)C3=C2C(=O)OC3)cc1` (stereo not drawn) gave an inhibition of 33.7%. Work on `CCC(=O)Nc1cc2c3c(c1)CCC(=O)N3CCC2` yielded an inhibition of 101%. `COc1ccccc1C(=O)NC(=O)CSc1nncn1C` showed an inhibition of 30.4%. `COc1cccc(NC(=O)CSc2nc(O)c(C)c(=O)n2-c2ccc(C)cc2)c1` showed an inhibition of 84.9%. With `CC(C)NC(=O)c1c(CSc2ccccc2)noc1C(=O)NCc1ccccc1` the inhibition was 49%. For `CN1C(=O)c2oc3ccccc3c(=O)c2C1c1ccccn1` (stereo not drawn), the inhibition was 82.2%. Compound `Cn1c(=O)c2c(ncn2CC(COCc2ccccc2)OCc2ccccc2)n(C)c1=O` (stereo not drawn) has an inhibition of 54.8%. `CCOC(=O)c1cnc(-c2ccccc2)nc1Oc1ccc(OC)cc1` was tested, and the inhibition was 99.5%. In the case of `COCCNC(=S)N(CCc1c(C)[nH]c2ccc(F)cc12)Cc1cccs1`, the inhibition is reported as 34.4%. `Cc1ccccc1-n1ncc2c1CC(C)(C)CC2NC(=O)c1ccncc1` (stereo not drawn) was tested, and the inhibition was 28.1%. `CCOC(=O)c1ccc(N2CCN(C(=O)c3ccccc3)CC2)c(NC(=O)c2ccco2)c1` showed an inhibition of 40.4%. `Cc1onc(-c2ccccc2)c1C(=O)Nc1c(C)n(C)n(-c2ccccc2)c1=O` was tested, and the inhibition was 28.1%. `CCOC(=O)CNc1ccc2c(c1)OCO2` showed an inhibition of 82.2%. Work on `C#CCOc1nc(C)cc(C)c1S(=O)(=O)c1ccccc1C` yielded an inhibition of 25.9%. `Cc1ccc2c(c1)C(c1ccncc1)=NNC(c1ccc(F)cc1)=N2` gave an inhibition of 36.3%. `CCOC(=O)Cn1c(=O)n(Cc2ccco2)c(=O)c2ccc(C(=O)NC3CCCC3)cc21` gave an inhibition of 61%. Work on `CN(C)/C=C/c1c([N+](=O)[O-])c2ccc(O)cc2n1-c1ccccc1` yielded an inhibition of 39.4%. In the case of `O=C1c2cc([N+](=O)[O-])cc3cc([N+](=O)[O-])cc(c23)C(=O)N1c1ccccn1`, the inhibition is reported as 17.2%. In the case of `CCCCc1ccc(S(=O)(=O)N2CCC3(CC2)OCCO3)cc1`, the inhibition is reported as 16.7%. With `Cc1cnccc1CNC(=O)CC1C(=O)NCCN1CC(C)(C)C` (stereo not drawn) the inhibition was 57.6%. For `O=C(Cc1ccc(F)cc1)N1CCN=C1SCc1ccc([N+](=O)[O-])cc1`, the inhibition was 18.7%. For `CCOC(=O)C[C@H]1c2cc(C(F)(F)F)ccc2S(=O)(=O)N1Cc1ccccc1`, the inhibition was 59.5%. `Nc1ncnc2[nH]c(=S)[nH]c12` gave an inhibition of -4.05%. `O=C(NCc1ccccc1)C(c1cccnc1)N(C(=O)c1ccccn1)c1ccccc1F` (stereo not drawn) gave an inhibition of 43.9%. In the case of `COc1ccccc1COc1ccc2c(C)c(CC(=O)O)c(=O)oc2c1C`, the inhibition is reported as 44.2%. `COc1ccc(C(=O)COC(=O)C(CCSC)NS(=O)(=O)c2ccc(Cl)cc2)cc1` (stereo not drawn) was tested, and the inhibition was -2.36%. `CCOC(=O)[C@]12CCCC=C1N(CCC1=CCCCC1)C(=O)[C@H](CC(=O)NCC13CC4CC(CC(C4)C1)C3)C2` showed an inhibition of 20.7%. `CSc1cccc(CN2CCN(Cc3ccccc3)C(CCO)C2)c1` (stereo not drawn) was tested, and the inhibition was 48.8%. For `O=C(NNC(=O)c1csc(N2CCOCC2)n1)c1ccc(=O)[nH]c1`, the inhibition was 39.8%. `CC1(c2ccccc2)CC(C)(C)n2c(O)c(C3=NC(=S)NC3=O)c3cccc1c32` (stereo not drawn) showed an inhibition of 12.3%. `CC#CCN(Cc1ccco1)C(=O)C1CCC(=O)N(Cc2ccccc2F)C1` (stereo not drawn) showed an inhibition of 24.4%. For `O=C(CSc1nc2ccccc2c(=O)n1-c1ccc(F)cc1F)Nc1ccc2c(c1)CCC2`, the inhibition was 21.2%. `Cc1ccc(NC(=S)N2CCN(Cc3ccccc3)CC2)cc1` showed an inhibition of -7.69%. `CCNS(=O)(=O)c1ccc(CCC(=O)O)cc1` gave an inhibition of 23.4%.
